Experimental data: PubChem BioAssay
Activity calls are given as the source filed them. Rule as the data show it, unless noted: active = inhibition above about 80%; inactive = the rest.

Columns and labels:
[1] = growth inhibition, single agent or in combination, cell-based, chromothripsis tumors, cisplatin or BGB combos (AID 1671449); conditions: LFS_MB_P medulloblastoma cells;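 also: cells exposed for 96 hours; 0% = vehicle DMSO and 100% = killing by high DMSO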
[2] = growth inhibition, single agent and combos, cell-based, chromothripsis tumors, cisplatin or BGB combos (AID 1671450); conditions: HDN33 neuroblastoma cells, stronger effect = higher value;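 also: cells exposed to compound for four days; 0% = vehicle DMSO and 100% = cell killing by high DMSO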
[3] = growth inhibition, single agents and combos, ICB984, cell-based, cisplatin or BGB combos, synergistic combos for chromothripsis tumors (AID 1671451; call rule not given here;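 also: cells exposed for 96 hours before readout; 0% = vehicle DMSO and 100% = killing by high DMSO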); conditions: ICB984 medulloblastoma cells, drug combinations, stronger effect = higher value
[4] = growth inhibition, single agents and combos, LFS_MB_1R, cell-based, cisplatin or BGB combos, synergistic combos for chromothripsis tumors (AID 1671452); conditions: LFS_MB_1R medulloblastoma cells, stronger effect = higher value;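 also: cells exposed for 96 hours before readout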
[5] = growth inhibition, single agents and combos, HTB85, cell-based, BGB or cisplatin IC20 combos, synergistic combos for chromothripsis tumors (AID 1671453); conditions: HTB85 osteosarcoma cells, drug combinations, stronger effect = higher value;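 also: cells exposed for 96 hours before readout; 0% = vehicle DMSO and 100% = high DMSO killing control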
[6] = growth inhibition, single agents and combos, CRL2098, cell-based, BGB or cisplatin IC20 combos, synergistic combos for chromothripsis tumors (AID 1671454); conditions: CRL2098 osteosarcoma cells, drug combinations, stronger effect = higher value;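 also: cells exposed for 96 h before readout; 0% = vehicle DMSO and 100% = killing by high DMSO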
[7] = growth inhibition, single agents and combos, HD-MB03, cell-based, BGB or cisplatin IC20 combos, synergistic combos for chromothripsis tumors (AID 1671455; in the data active = inhibition above about 83%;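 also: 0% = vehicle DMSO and 100% = high DMSO as cytotoxic control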); conditions: HD-MB03 medulloblastoma cells, stronger effect = higher value
[8] = growth inhibition, single agents and combos, UWB1.289, cell-based, BGB or cisplatin combos, synergistic combos for chromothripsis tumors (AID 1671456); conditions: UWB1.289 ovarian carcinoma cells, stronger effect = higher value;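 also: cells exposed to compound for four days; 0% = vehicle DMSO and 100% = killing by high DMSO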
[9] = growth inhibition, single agents and combos, LFS_MB_2R, cell-based, cisplatin combos, synergistic combos for chromothripsis tumors (AID 1671457); conditions: LFS_MB_2R medulloblastoma cells, stronger effect = higher value;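 also: cells exposed to compound for four days before readout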
[10] = growth inhibition, MDA-MB-436, cell-based, BGB or cisplatin combos, synergistic combos for chromothripsis tumors (AID 1671458; call rule not given here;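 also: cells exposed for 96 hours; 0% = vehicle DMSO and 100% = killing by high DMSO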); conditions: MDA-MB-436 breast carcinoma growth inhibition, drug combinations, stronger effect = higher value
[11] = UWB1.289_BRCA1 ovarian cancer growth, cell-based, BGB or cisplatin combinations (AID 1671459); conditions: UWB1.289 BRCA1 ovarian carcinoma, drug combinations, stronger effect = higher value
[12] = drug combination toxicity in non-malignant astrocytes – cell-based, BGB or cisplatin IC20 combos, cytotoxicity control for chromothriptic childhood tumor combination screen (AID 1671460); conditions: Human astrocytes, viability inhibition, drug combinations, at 0.5 µM, stronger effect = higher value;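 also: cells exposed to compounds for 96 hours before viability readout; 0% = vehicle and 100% = killing control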
[13] = BT084 cell growth, single and combined drugs, ICGC_MB145, cisplatin and BGB IC40 combos (AID 1671461); conditions: BT084 medulloblastoma cells, drug combinations, stronger effect = higher value;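 also: cells exposed to drugs for 96 hours; 0% = vehicle DMSO and 100% = high DMSO full killing control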
[14] = RCMB18 cell growth, single agent and combined, cisplatin and BGB IC40 combos (AID 1671462); conditions: RCMB18 medulloblastoma cells, stronger effect = higher value;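 also: cells exposed to compound for four days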
[15] = CRL1545 cell growth, single agent and combined, cisplatin and BGB IC20 combos (AID 1671464); conditions: CRL1545 osteosarcoma cells, stronger effect = higher value;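 also: cells exposed to compound for 96 hours before readout; 0% = vehicle DMSO and 100% = high DMSO killing control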
[16] = galactose survival enhancers in mitochondrial complex I cybrids – cell-based, galactose medium, ATP luminescence, primary screen (AID 1645843;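 active = z-score of at least 1.8 in each of two replicates, scored against plate mean and spread of sample wells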;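 also: positive z means more ATP and so rescue of galactose-driven cybrid death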); conditions: complex I mutant cybrid cells, 72 h, stronger effect = higher value
[17] = measured here: combination with BGB IC40, at 0.05 µM
[18] = measured here: with BGB IC20 combination, at 0.5 µM
[19] = measured here: with cisplatin IC20 combination, at 0.5 µM
[20] = measured here: combination with cisplatin, at 0.5 µM
[21] = measured here: combination with cisplatin, at 5 µM

In the case of O=C1C(=Cc2cccnc2)C(=O)c2ccccc21, the inhibition ([1]; at 0.5 µM, stronger effect = higher value) is reported as -18.2% (inactive), the inhibition ([1]; measured here: combination with BGB IC20, at 0.005 µM) is reported as -17.1% and the inhibition ([1]; measured here: combination with BGB IC40, at 0.005 µM) is reported as 67.5%. For the same compound, the inhibition [1, 17] was -27.5%, the inhibition ([1]; measured here: combination with cisplatin, at 0.5 µM, stronger effect = higher value) was -45.6% and the inhibition ([1]; measured here: combination with cisplatin, at 5 µM, stronger effect = higher value) was -16.1%. The inhibition ([2]; BGB combo, at 5 µM) was -24.2%, the inhibition ([2]; at 0.5 µM) was -0.8% (inactive) and the inhibition ([2]; cisplatin combo, at 5 µM) was -15.7%. The inhibition [2, 18] was -14.2%, the inhibition [2, 19] was 14.1% and the inhibition ([2]; single agent, at 5 µM) was -16.1%. The inhibition ([3]; BGB IC20 combo, at 0.005 µM) was 0.337%, the inhibition ([3]; BGB IC40 combo, at 0.005 µM) was -13.1% and the inhibition ([3]; BGB IC40 combo, at 0.05 µM) was -4.84%. The inhibition ([3]; at 0.5 µM) was -25.7% (inactive), the inhibition ([3]; cisplatin combo, at 0.05 µM) was -10.2% and the inhibition ([3]; cisplatin combo, at 0.5 µM) was -37.3%. For the same compound, the inhibition ([3]; cisplatin combo, at 5 µM) was -28.8%, the inhibition ([3]; measured here: 5 uM single agent, at 5 µM) was -20.5% and the inhibition ([4]; at 0.5 µM) was -8.72% (inactive). The inhibition [4, 17] was -20.3%, the inhibition [4, 20] was -8.61% and the inhibition [4, 21] was -32.8%. For the same compound, the inhibition ([5]; at 0.5 µM) was -5.81% (inactive), the inhibition ([5]; measured here: with BGB IC20, at 0.5 µM) was 0.006% and the inhibition ([5]; measured here: with BGB IC20, at 5 µM) was -4.06%. It also gave an inhibition ([5]; measured here: with cisplatin IC20, at 0.5 µM) of -17.7%, an inhibition ([5]; measured here: with cisplatin IC20, at 5 µM) of 0.224% and an inhibition ([5]; single agent, at 5 µM) of 6.13%. The inhibition ([6]; at 0.5 µM) was -26.6% (inactive), the inhibition ([6]; measured here: combination with BGB at IC20, at 0.5 µM) was -25.9% and the inhibition ([6]; measured here: combination with cisplatin at IC20, at 0.5 µM) was -22.2%. For the same compound, the inhibition ([7]; at 0.5 µM) was -8.47% (inactive), the inhibition ([7]; measured here: combo with BGB at IC20, at 0.5 µM) was -12% and the inhibition ([7]; measured here: combo with cisplatin at IC20, at 0.5 µM) was -5.96%. The inhibition ([8]; at 0.5 µM) was 0.75% (inactive), the inhibition ([8]; measured here: inhibition with BGB combination, at 0.05 µM) was 2.81% and the inhibition ([8]; measured here: inhibition with cisplatin combination, at 0.05 µM) was -5.97%. The inhibition ([9]; at 0.5 µM) was -15.3% (inactive), the inhibition [9, 20] was -19.2% and the inhibition [9, 21] was -18.7%. The inhibition ([10]; at 0.5 µM) was -13.9% (inactive), the inhibition ([10]; measured here: BGB combination, at 0.5 µM) was -13.8% and the inhibition ([10]; measured here: BGB combination, at 5 µM) was -19.4%. For the same compound, the inhibition ([10]; measured here: cisplatin combination, at 0.5 µM) was -27.6%, the inhibition ([10]; measured here: cisplatin combination, at 5 µM) was -23.4% and the inhibition ([11]; BGB combination, concentration series, at 5 µM) was -3.65%. For the same compound, the inhibition ([11]; at 0.5 µM) was -0.75% (inactive), the inhibition ([11]; cisplatin combination, concentration series, at 5 µM) was 4.94% and the inhibition [12] was 5.07% (inactive). For the same compound, the inhibition ([12]; measured here: combo with BGB IC20) was -3.05%, the inhibition ([12]; measured here: combo with cisplatin IC20) was 0.407% and the inhibition ([13]; at 0.5 µM) was -7.01% (inactive). It also gave an inhibition ([13]; cisplatin combination, at 0.5 µM) of -1.5%, an inhibition ([13]; cisplatin combination, at 5 µM) of -101% and an inhibition ([13]; measured here: BGB IC40 combination 0.05 uM, at 0.05 µM) of -30.3%. For the same compound, the inhibition ([13]; single agent, at 5 µM) was 9.68%, the inhibition ([14]; at 0.5 µM) was -13.1% (inactive) and the inhibition ([14]; cisplatin combo, at 5 µM) was 4.14%. The inhibition ([14]; measured here: BGB IC40 combination, at 0.05 µM) was -19.1%, the inhibition [14, 20] was -37% and the inhibition ([14]; single agent, at 5 µM) was -5.07%. For the same compound, the inhibition ([15]; at 0.5 µM) was 3.87% (inactive), the inhibition [15, 18] was -10.3% and the inhibition [15, 19] was 9.52%. It also gave an inhibition ([15]; single agent, at 0.05 µM) of -45.6% and an inhibition ([15]; single agent, at 5 µM) of -28.3%.
For Cc1nc(C(C)Nc2ncnc3sccc23)cs1 (centres undefined), the z-score [16] was 0.845 (inactive).
